Screening data from PubChem BioAssay.
Cruzain inh noDet: qHTS Assay for Promiscuous and Specific Inhibitors of Cruzain (without detergent); Cruzipain (Trypanosoma cruzi), P25779; purified cruzain, Z-FR-AMC fluorescence, no detergent; Potency, µM, for inactives: max response, negative = inhibition, most hits filed as inhibitors; hit rate 2.3% among 200,000; AID 1476, 2009;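 note: plate controls were enzyme without inhibitor for no effect and buffer without enzyme for full effect; nearly all actives have a fitted effect of over 40% in size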
Target sequence (P25779 123-467 limits assumed): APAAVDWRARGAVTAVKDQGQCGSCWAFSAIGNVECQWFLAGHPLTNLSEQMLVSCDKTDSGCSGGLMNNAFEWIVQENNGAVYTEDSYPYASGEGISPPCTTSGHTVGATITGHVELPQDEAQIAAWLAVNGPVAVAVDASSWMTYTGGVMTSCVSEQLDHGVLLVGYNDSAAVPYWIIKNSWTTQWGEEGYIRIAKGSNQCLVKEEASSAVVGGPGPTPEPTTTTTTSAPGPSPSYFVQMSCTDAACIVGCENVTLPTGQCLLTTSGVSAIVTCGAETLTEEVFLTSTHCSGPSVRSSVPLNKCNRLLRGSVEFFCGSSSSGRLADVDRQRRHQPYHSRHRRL
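Detergent-free condition (0.00005% Triton X-100) in acetate buffer pH 5.5 with DTT. 1.5 nM enzyme and compound were pre-mixed 15 min, then 2 uM Z-FR-AMC substrate added; reaction progress from fluorescence change between first and third reads (60 s).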
NS1 inh: qHTS Assay for Inhibitors of Influenza NS1 Protein Function | Potency, µM (series often up to 46.1 µM), inactives show at the highest dose activity, positive = more growth | hit rate 0.4% among 270,000; calls by dose curve; note: actives are rising curves; nearly all actives have a fitted effect of over 50% in size
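OD600 was taken as the measure of yeast growth restored by compound in an NS1-expressing S. cerevisiae strain. Cells had been washed out of glucose medium and diluted 1:100 into galactose -URA medium, pH 6.0.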
Cruzain Triton: qHTS Assay for Promiscuous and Specific Inhibitors of Cruzain (with detergent); Potency, µM, for the others: max response, negative = inhibition, most hits filed as inhibitors; hit rate 0.43% among 200,000; purified cruzain, Z-FR-AMC fluorescence, 0.01% Triton;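 note: plate controls were neutral wells for no effect and buffer without enzyme for full effect; nearly all actives have a fitted effect of over 40% in size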
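Sodium acetate buffer (100 mM, pH 5.5) containing 5 mM DTT and 0.01% Triton X-100 hosted 1.5 nM cruzain and test compound for 15 min at room temperature. Cleavage of 2 uM Z-FR-AMC was then tracked by fluorescence.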
Papain inh: qHTS Assay for Inhibitors of Papain: Counterscreen for Cruzain Assay; shares compounds with Cruzain Triton; purified papain, Z-FR-AMC fluorescence cleavage; Potency, µM, for the others: max response, negative = inhibition, actives largely listed as inhibitors; hit rate 41% among 410;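 note: 0% = no-compound wells and -100% = no-enzyme wells; nearly all actives have a fitted effect of over 35% in size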
Target sequence (P00784 whole entry, looked up): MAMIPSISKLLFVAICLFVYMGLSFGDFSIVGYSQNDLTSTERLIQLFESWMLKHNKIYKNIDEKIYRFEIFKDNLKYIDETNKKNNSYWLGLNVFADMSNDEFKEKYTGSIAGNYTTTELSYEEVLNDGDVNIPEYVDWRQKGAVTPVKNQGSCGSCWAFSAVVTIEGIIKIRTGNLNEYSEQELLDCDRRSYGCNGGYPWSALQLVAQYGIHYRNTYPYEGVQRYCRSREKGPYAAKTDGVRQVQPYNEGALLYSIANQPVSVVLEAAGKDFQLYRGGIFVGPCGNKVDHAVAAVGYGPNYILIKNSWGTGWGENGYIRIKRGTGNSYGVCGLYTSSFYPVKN
* marks the source's active call; other numbers are inactive results; ? = inconclusive; nt = no result given. Shown is part of a subset that was picked to be rich in hits. Unless noted, calls come from the whole dose curve; as a rule, active = well fitted curve in the direction sought with a large enough effect; inconclusive = small, poorly fitted or top-dose-only effect, or another doubt; inactive = no such curve, though single readings can be large; an effect the other way counts as inactive or inconclusive. Potency is the fitted concentration of half-maximal effect.

SMILES	Cruzain inh noDet	NS1 inh	Cruzain Triton	Papain inh
COC(=O)C1(C(=O)OC)Cc2conc2[C@H]1c1ccccc1	-6%	nt	0%	nt
CCOC(=O)c1ccc(NC(=O)CSc2nnc(CNC(=O)c3ccc(OC)cc3)n2CC)cc1	?	nt	0%	nt
COc1ccc(Nc2nc(Cl)nc(NCCO)n2)cc1	12%	18%	1%	nt
O=C(NCc1ccccc1Cl)c1cc2ccccc2o1	-14%	nt	-10%	nt
O=C(CNC(=O)c1ccccc1)OCC(=O)c1ccccc1	nt	nt	nt	-25%
COc1cc2c(cc1NC(=O)COC(=O)c1ccc(C(C)(C)C)cc1)oc1ccccc12	13µM*	4%	-1%	nt
Oc1c(Br)cc(Br)cc1CN(Cc1cc(Br)cc(Br)c1O)C1CCCCC1	-3%	5%	-3%	nt
CCOC(=O)c1ccc(N2CSC3=C(C#N)C(c4cccs4)CC(=O)N3C2)cc1 (configuration not stated)	-16%	-45%	-9%	2%
COc1c(C2=CC(=O)N(C)C2=O)c2c(n1C)C(=O)c1ccccc1C2=O	-14%	nt	7%	nt
COc1cccc(C2C3=C(N=c4s/c(=C\c5cccc(O)c5)c(=O)n42)c2ccccc2CC3)c1OC (configuration not stated)	10µM*	?	0%	nt
Cc1ccc2[nH]c(=O)c(NC(N)=S)nc2c1	1.6µM*	-3%	1.8µM*	1%
CC1(O)/C=C\C=C(\CO)C2CC(C)(C)C2(O)CC1 (configuration not stated)	-4%	nt	1%	nt
CC(C)(C)C(=O)NCCc1nc2ccccc2n1CCCCOc1ccccc1	3%	nt	-4%	nt
Cc1ccc(-n2cnnn2)cc1S(N)(=O)=O	2%	nt	1%	nt
O=C(Nc1ccccc1)Nc1nnc(-c2ccccc2)s1	nt	4%	nt	nt
Cc1cccc(N=Nc2ccc(O)c3ncccc23)c1	20µM*	-72%	2%	nt
COc1cccc(OCC(=O)NNC(=O)c2ccc(-c3ccccc3)cc2)c1	25µM*	13%	1%	nt
CC(C)N(CCC(=O)c1ccc2ccccc2c1)Cc1ccccc1	7.9µM*	-34%	7.9µM*	-15%
CCn1c(=O)c2cc(C(=O)Nc3cc(F)ccc3F)sc2c2ccccc21	-2%	nt	3%	nt
CS(=O)(=O)Nc1ccc(Cc2noc(-c3ccc4[nH]cc(CCN)c4c3)n2)cc1	32µM*	nt	-2%	nt
CCOC(=O)c1c(NC(=O)C(=O)N/N=C(\C)c2ccc(OC)cc2)sc2c1CCCCC2	-1%	13%	-5%	nt
Fc1ccc(Nc2nc(-c3ccoc3)nc3ccccc23)cc1	25µM*	nt	-10%	nt
CCC(=O)N1CCc2cc(Br)cc(S(=O)(=O)N3CCN(c4ccccc4OC)CC3)c21	0%	nt	-1%	nt
O=S1(=O)c2ccccc2N=NN1Cc1ccc(Cl)c(Cl)c1	?	18%	22µM*	-15%
COc1cc2c(cc1NC(=O)CSc1ccc(C)cc1)oc1ccccc12	-29%	2%	3%	nt
SMILES	Cruzain inh noDet	NS1 inh	Cruzain Triton	Papain inh
CCc1ccc(-n2nc(C)c3c(C)cc(=O)n(Cc4nc(-c5ccccc5)oc4C)c32)cc1	?	nt	7%	nt
CCOC(=O)c1sc(NC(=O)COC(=O)CNC(=O)c2ccco2)c(C(=O)OCC)c1C	?	-5%	-14%	nt
Cc1ccc(O/C=C2/Nn3c(nnc3-c3cc(-c4ccccc4)n[nH]3)S2)cc1	nt	nt	nt	9%
O=C(Nc1ccc(F)c(F)c1)c1ccc(=O)n(Cc2ccc(F)cc2)c1	-15%	nt	-5%	nt
O=C(CNC(=O)C1CCCCC1)OCC(=O)c1ccc(Br)cc1	nt	10%	nt	-24%
COc1ccc(C2C(C#N)=C(N)OC3=C2C(=O)CCC3)cc1Cn1cc([N+](=O)[O-])cn1 (configuration not stated)	-7%	0%	-3%	nt
CC1(OC(=O)c2cnc3ccccc3n2)C(=O)C=C2C=C(c3ccsc3)OC=C2C1=O (configuration not stated)	-2%	nt	5%	nt
CN(C)C(=O)c1ccc(-c2ccc3ncnc(NCCN4CCOCC4)c3c2)cc1	-9%	nt	2%	nt
O=C(NCCO)c1ccc2nc(-c3ccco3)c(-c3ccco3)nc2c1	13µM*	1%	13µM*	32µM*
O=C(/C=C/NNC(=O)c1ccccc1)c1ccc(Br)cc1	?	-104%	-8%	nt
Cc1noc(C)c1-c1ccc2ncnc(N3CCOCC3)c2c1	-4%	nt	-3%	nt
CCOC(=O)C1CCN(C(=O)CN2c3ccc(CC)cc3-c3ccccc3S2(=O)=O)CC1	?	nt	-1%	nt
COc1cc(SC#N)ccc1N=Cc1c(C)[nH]n(-c2ccc(C)c(C)c2)c1=O	-5%	-4%	-5%	nt
COc1ccc(-c2cc(C#N)nc(N3CCN(C)CC3)n2)cc1	16µM*	-12%	25µM*	-18%
CCOc1ccc(-c2nc(SCC(=O)c3ccccc3)n[nH]2)cc1	?	nt	-5%	nt
COc1cc2c(cc1NC(=O)COC(=O)[C@@H](NS(=O)(=O)c1ccccc1)C(C)C)oc1ccccc12	?	-16%	-2%	nt
CC(=O)Nc1ccc(/C=C/c2nc3ccccc3o2)cc1	nt	-34%	nt	nt
C[N+](C)(C)CCN[N@@+]1(C)CCCc2ccccc21	3%	3%	0%	nt
CCOc1ccc(C(=O)NCC(=O)OCC(=O)N2CCCCC2)cc1	0%	2%	-11%	nt
COc1ccc(-c2csc(-c3c(N)c(C(=O)c4ccccc4)n4ccccc34)n2)cc1	?	nt	2%	nt
CSc1ccc(CCNC(=O)CN2C(=O)COc3ccc(S(=O)(=O)N4CCCC4)cc32)cc1	4%	nt	3%	nt
N#Cc1c(NC(=O)c2ccccc2)sc2c1CCCCC2	-1%	1%	-10%	nt
Cc1ccccc1C1CC(=O)Oc2cc(C)c(Cl)c(C)c21 (configuration not stated)	7%	nt	-2%	nt
C/C(Cl)=C/CCl	-1%	nt	7%	nt
COc1ccc(C2=NN(C(=O)COc3ncnc4ccccc34)C(c3ccco3)C2)cc1 (configuration not stated)	nt	-5%	nt	nt
SMILES	Cruzain inh noDet	NS1 inh	Cruzain Triton	Papain inh
O=C(COc1ccc(F)cc1)NCCc1nc2ccccc2[nH]1	-8%	nt	1.6µM*	3.5µM*
O=C(CNC(=O)C1CCCCC1)OCC(=O)c1ccc2c(c1)CCC2	nt	nt	nt	-25%
CCOc1ccc2[nH]c(=O)c(CN(Cc3ccco3)Cc3nnnn3Cc3ccccc3)cc2c1	17%	-22%	-7%	nt
O=[N+]([O-])c1ccccc1/C=N\Nc1nccs1	nt	4%	nt	nt
CCOC(=O)c1sc(N/N=C/c2ccccc2)nc1C	?	-5%	-6%	nt
O=C(Nc1nnc(C2CC2)s1)c1cc(S(=O)(=O)N2CCN(c3ccccc3)CC2)ccc1Cl	?	?	3%	nt
CCOc1ccc(C(=O)COC(=O)CNC(=O)C2CCCCC2)cc1	nt	nt	nt	-27%
COc1ccc(C=Nc2c(O)ccc3ccccc23)cc1OC	-4%	-1%	-1%	nt
CCn1cnc2c(=O)oc3ccc(S(=O)(=O)N4CCN(c5cc(C)ccc5C)CC4)cc3c21	2%	nt	-1%	nt
